# Compound activity deposited in PubChem BioAssay by several laboratories.
# 697 NFkB inh = inhibitors of PMA/ionomycin-induced NF-kB reporter, 697 cells, primary screen, B-cell NF-kB inhibitor project, cell-based, luminescence, uHTS | inhibition, % at 4 µM | 0.33% of 330,000 active | 697 B-cell NF-kB luciferase reporter, 16 h | AID 435022, 2010; in the data active = inhibition above about 35%
# Gli-Sufu antag = Gli-Sufu pathway antagonists, primary screen, luciferase luminescence, Sufu-KO-LIGHT cells, uHTS; inhibition, % at 5 µM; AID 588413, 2011; Sufu-KO-LIGHT fibroblasts, Gli luciferase reporter luminescence; 0.74% of 340,000 active;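 active = inhibition above about 55%, limit read from the data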;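 also: 0% = DMSO-treated cells and 100% = wells with medium but no cells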
# esBAF inh = Bmi1 luciferase reporter increase in mESCs, primary screen, esBAF inhibitor project, mouse ES cells, Bmi1 luciferase knock-in, single point; AID 602393, 2012; 2% of 350,000 active; reporter increase, % at 12.5 µM; 24 h; 100% = twice the neutral-well signal; in the data active = activation above about 40%;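 also: 0% = median of the plate's neutral control wells and 100% = double that signal; a rise in the Bmi1 reporter signal indicates esBAF inhibition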
# SMARCA2 act = SMARCA2 (BRM) function activators, primary screen, cell-based, luminescence, high throughput | MG213 cells, MMTV-luciferase reporter, dexamethasone, overnight | 1% of 370,000 active | activation, % at 9.1 µM; in the data active = activation above about 7.8%;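 also: 0% = vehicle wells and 100% = reference activator wells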
# Jurkat NFkB inh = inhibitors of induced NF-kB luciferase reporter, primary screen, TCR NF-kB activation inhibitor project, cell-based, luminescence, uHTS. Jurkat, PMA/ionomycin-induced NF-kB luciferase reporter. inhibition, % at 4 µM. 0.53% of 330,000 active. AID 435003, 2010; in the data active = inhibition above about 50%
# * marks the source's active call; other numbers are inactive results; nt = no result given. Sampled rows, rich in hits. Any-hit rate of the full collection: about 3.3%.
SMILES,697 NFkB inh,Gli-Sufu antag,esBAF inh,SMARCA2 act,Jurkat NFkB inh
Cc1cc(C(=O)CN2C(=O)c3cccc(N)c3C2=O)c(C)n1Cc1cccs1,-20,-73,43*,7,-6
O=C(Nc1ccc([N+](=O)[O-])cc1)N1CCc2ccccc2C1,-37,-35,51*,-2,-3
CNC[C@H]1Oc2cc(C#CCN(C)C)ccc2S(=O)(=O)N([C@@H](C)CO)C[C@H]1C,nt,nt,-3,nt,nt
COc1ccc(OCc2cc(C(=O)N3C[C@H]4CC[C@H]3C4)no2)c(Cl)c1,-70,-15,61*,4,-56
C[C@@H]1CN([C@@H](C)CO)C(=O)c2cc(NS(=O)(=O)c3cn(C)cn3)ccc2O[C@@H](C)CCCCO[C@@H]1CN(C)C(=O)Nc1ccc(F)cc1,nt,nt,1,nt,nt
COc1ccccc1-c1cn(CC[C@@H]2CC[C@@H](NC(=O)c3cnccn3)[C@H](CO)O2)nn1,nt,nt,-4,nt,nt
O=C(NC1CCCCC1)C(=S)NCc1ccccc1,-21,-17,50*,1,-45
CCSc1ccc(/C(N)=N/OC(=O)c2cccs2)cn1,-98,-50,57*,4,-80
O=C1C2C3C=CC(CC3)C2C(=O)N1/N=C/c1c[nH]c2ccccc12 (stereo not drawn),-73,-55,61*,7,-52
Cc1nn(-c2cccc([N+](=O)[O-])c2)c(N)c1-c1ccccc1,-62,-67,66*,2,-59
CC1CCc2c(C(=O)Nc3nccs3)csc2C1 (stereo not drawn),-52,-2,58*,7,-57
COc1ccccc1-c1ccc(NC2CCCC2)nn1,-56,21,63*,2,-44
COc1ccc(CN(C)C[C@@H]2OCCCC[C@@H](C)Oc3ccc(NC(=O)Nc4c(C)noc4C)cc3C(=O)N([C@H](C)CO)C[C@@H]2C)cc1,nt,nt,-2,nt,nt
CC(C)Sc1ncnc2c1oc1ccccc12,8,10,33,0,-21
CC(=O)N1CC2(CC(c3ccccc3F)=NO2)CN1c1ccc(Cl)cc1 (stereo not drawn),nt,nt,55*,6,nt
Cc1ccc2c(c1)c(/C=C/c1cc[n+](C)cc1)c(C)n2C,-3,57*,-10,-1,46
COn1c(-c2ccccc2)nc2ccc(Cl)cc21,-67,-53,65*,-1,-66
O=C(c1ccc(COc2ccccc2[N+](=O)[O-])o1)N1CCCCC1,-9,-21,nt,1,-15
COCC(=O)N(C)C[C@@H]1Oc2ncc(C#Cc3ccccc3)cc2C(=O)N([C@H](C)CO)C[C@@H]1C,nt,nt,-1,nt,nt
Cc1cccc(Cn2cc(SCC(=O)Nc3nccs3)c3ccccc32)c1,-1,-36,65*,1,-7
C[C@@H]1CN([C@H](C)CO)C(=O)c2cc(C#C[C@@H](C)O)cnc2O[C@@H]1CN(C)C(=O)Nc1ccc(C(F)(F)F)cc1,nt,nt,-3,nt,nt
COc1ccc(S(=O)(=O)/C(C#N)=C/Nc2ccccc2F)cc1,-4,2,2,-1,-11
COc1ccc(NC(=O)Nc2ccc3c(c2)CC(=O)N([C@@H](C)CO)C[C@H](C)[C@H](CN(C)Cc2ccc(Cl)c(Cl)c2)O3)cc1,nt,nt,7,nt,nt
CN1C(=O)c2cc(NC(=O)C3CC3)ccc2OC[C@H]2O[C@H](CC(=O)NCc3ccccc3F)CC[C@@H]21,nt,nt,-9,nt,nt
c1ccc(-c2noc(-c3cccnc3)n2)cc1,-112,-77,22,7.9*,-84
SMILES,697 NFkB inh,Gli-Sufu antag,esBAF inh,SMARCA2 act,Jurkat NFkB inh
CNc1ccccc1-n1ccc(-c2ccccc2)n1,-36,-13,60*,-1,-21
Cc1ccsc1/C=N/NC(=O)c1c[nH]c2ccccc12,-21,-67,36,6,-57
C[C@@H]1CN([C@@H](C)CO)C(=O)Cc2cc(NS(=O)(=O)c3ccc(Cl)cc3)ccc2O[C@H]1CN(C)CC1CC1,nt,nt,-9,nt,nt
COc1cccc(-n2c(C)nnc2SCC(=O)Nc2ccccc2N2CCOCC2)c1,-1,1,-4,7.9*,-16
O=C(Nc1ccc(Cl)cc1)N1C[C@@H]2[C@H](c3ccccc31)[C@H](CO)N2CC1CCCC1,nt,nt,17,nt,nt
OC1(c2cccc(C(F)(F)F)c2)CCN(c2ccc(-c3ccccc3)nn2)CC1,-186,-56,67*,5,-124
Cc1ccc(OCc2cc(C(=O)N3CCN(C)C[C@@H]3c3ccccc3)no2)cc1C,-75,-25,nt,4,-90
CC(=O)NC(CSC(CC(=O)c1ccco1)c1ccc(C)cc1)C(=O)O (stereo not drawn),-19,-9,43*,3,-11
Nc1ccc(C#Cc2ccc3oc4ccccc4c(=O)c3c2)cc1,-32,-33,42*,4,-40
O=C(/C=C/c1ccc([N+](=O)[O-])cc1)NCCc1ccccc1,-9,-30,nt,-2,-9
C[C@@H]1CN([C@@H](C)CO)C(=O)Cc2cc(NC(=O)Cn3cnnn3)ccc2O[C@H]1CN(C)Cc1ccc(Oc2ccccc2)cc1,nt,nt,2,nt,nt
CC1CCN(Cc2c(C(=O)N/N=C/c3cc(Cl)ccc3O)nnn2-c2nonc2N)CC1,-36,80*,-60,-2,23
Cc1cc(N/C=C/C(=O)c2cccs2)ccc1F,-125,-94,69*,4,-111
CC(=O)Nc1cc(-c2ccc(Cl)cc2)[nH]n1,-28,-57,74*,2,-47
Cc1cc(Cl)ccc1OCCCC(=O)N1CCOCC1,-31,-35,59*,4,-25
C[C@@H](CO)NC(=O)c1ccc2c3n(nc2c1)-c1ccccc1CO3,-92,-33,-47,7,-99
CO[C@H]1CC[C@@H]2CCN(C)C(=O)[C@H](C)N(C)C(=O)c3cc(C#N)ccc3OC[C@H]1O2,nt,nt,3,nt,nt
Nc1cc(N)nc(SCCOc2ccccc2)n1,-12,-51,38,6,-25
O=C1C=C(Nc2ccc(Cl)cc2)CC(c2ccc(Cl)cc2)C1 (stereo not drawn),-7,13,8,-2,20
COc1ccc(/C=N/Nc2nncc3ccccc23)cc1,-211,-100,-37,8.5*,-82
CCC(=O)Nc1nnc(Cc2ccccc2)s1,4,3,-5,6,3
Cc1ccc(N=Nc2c(C)[nH]n(C(N)=S)c2=O)cc1,-184,3,57*,6,-94
Cn1nccc1C(=O)Nc1ccc(Cl)cc1,-32,-34,48*,2,-20
O=C(C[C@@H]1CC[C@@H](NC(=O)NC2CCCC2)[C@@H](CO)O1)NCc1ccc(F)cc1,nt,nt,6,nt,nt
CNC[C@H]1Oc2cc(C#Cc3ccc(OC)cc3)ccc2S(=O)(=O)N([C@H](C)CO)C[C@@H]1C,nt,nt,-6,nt,nt
COc1cccc(/C=C(\C#N)c2nc3ccc(C)cc3[nH]2)c1OCC(=O)O,-14,-8,51*,2,-5
O=C(Nc1ccc2c(c1)OCO2)c1cccc(F)c1,-43,-53,nt,2,-77
O=C(NNC(=O)c1ccccc1OCc1ccccc1)c1ccccc1F,-36,-2,60*,4,-14
O=c1c2ccccc2sn1-c1ccc(F)cc1,-1,6,34,7,-23
